Among the data in PubChem BioAssay AID602329 (Broad Institute, 2012) are inhibition values, retold here.

Screen size: about 360,000 compounds; about 510 (0.14%) were called active. Shown is part of a subset that was picked to be rich in actives. Unmarked numbers belong to inactive results.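 The calls were made as follows: active = mean normalized replicate activity at least 40 and at least half of replicates scoring 40 or more; inconclusive = only one of the two criteria met; inactive = mean below 40 and under half of replicates reaching 40.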

In this test the target is DNA repair and recombination protein RAD54-like (Homo sapiens) (UniProt Q92698). Put plainly: RAD54 Holliday junction migration blockers – biochemical, fluorescence, single point, primary screen (AID 602329).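 Also: 0% = median of neutral control wells and 100% = median of positive control wells; inhibitors cause a drop in the FAM fluorescence signal.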 To be noted: RAD54 Holliday junction branch migration, FAM/BHQ fluorescence; at 10.4 µM; active compounds read high.
Chain of DNA repair and recombination protein RAD54-like (Homo sapiens) (Q92698 whole entry, looked up): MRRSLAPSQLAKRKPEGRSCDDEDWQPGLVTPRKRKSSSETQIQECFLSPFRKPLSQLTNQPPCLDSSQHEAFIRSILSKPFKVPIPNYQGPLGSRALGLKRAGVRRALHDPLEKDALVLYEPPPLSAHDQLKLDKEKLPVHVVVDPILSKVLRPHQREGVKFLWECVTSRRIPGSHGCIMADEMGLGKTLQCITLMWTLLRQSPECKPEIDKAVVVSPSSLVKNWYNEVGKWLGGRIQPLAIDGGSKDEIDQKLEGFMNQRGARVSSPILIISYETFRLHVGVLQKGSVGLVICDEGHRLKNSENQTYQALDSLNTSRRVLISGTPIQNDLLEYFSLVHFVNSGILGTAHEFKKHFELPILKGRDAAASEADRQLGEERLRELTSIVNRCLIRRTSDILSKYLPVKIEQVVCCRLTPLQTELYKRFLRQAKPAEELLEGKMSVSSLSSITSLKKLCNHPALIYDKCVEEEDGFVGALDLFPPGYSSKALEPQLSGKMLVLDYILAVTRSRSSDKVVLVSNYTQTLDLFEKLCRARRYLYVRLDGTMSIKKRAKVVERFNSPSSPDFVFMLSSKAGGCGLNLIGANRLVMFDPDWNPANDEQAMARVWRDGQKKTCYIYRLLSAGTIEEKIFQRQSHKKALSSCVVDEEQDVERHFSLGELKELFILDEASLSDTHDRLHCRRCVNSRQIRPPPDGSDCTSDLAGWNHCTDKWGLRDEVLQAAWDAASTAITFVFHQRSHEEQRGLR
With `C[C@@H]1CN([C@@H](C)CO)C(=O)c2cc(C#Cc3ccncc3)cnc2O[C@@H]1CN(C)C(=O)CN(C)C`, the inhibition is 0.163%.
Turning to `COCc1cn(CC[C@@H]2CC[C@@H](NC(=O)Nc3ccc(C(F)(F)F)cc3)[C@H](CO)O2)nn1`, the inhibition was -5.23%.
For the compound `CCn1c(=N)c(C(=O)NCCCOC)cc2c(=O)n3cccc(C)c3nc21`, the inhibition is 50.9% (active).
Next, `C[C@@H]1CN([C@@H](C)CO)C(=O)Cc2cc(NC(=O)Nc3ccc4c(c3)OCO4)ccc2O[C@@H]1CN(C)S(=O)(=O)c1ccc(Cl)cc1`: 1.58%.
Next, `Cc1ccc2[nH]c(=O)c(CC(=O)O)c(-c3ccccc3)c2c1`: -1.43%; `CO[C@H]1CC[C@@H]2CCOc3c(C#N)cccc3C(=O)N(C)CCCC(=O)N(C)C[C@@H]1O2`: -6.75%.
Then `COCC(=O)Nc1ccc2c(c1)C(=O)N(C)C[C@@H](OC)[C@H](C)CN(C(=O)CC1CC1)[C@H](C)CO2`, with 3.23%; and `CCN(CC)CCn1c2ccc(Cl)cc2c2nc(C)sc21`, with 63.6% (active); and `CCC(=O)Nc1ccc2c(c1)C(=O)N(C)C[C@H](OC)[C@@H](C)CN(Cc1cccnc1)[C@H](C)CO2`, with -1.44%.
As to `COc1cccc(NC(=O)C[C@@H]2CC[C@H]3[C@@H](COc4ccc(NC(=O)C5CCOCC5)cc4C(=O)N3C)O2)c1`, the inhibition was -1.97%.
Then `C[C@@H]1CN([C@@H](C)CO)C(=O)c2cc(NS(=O)(=O)c3ccccc3)ccc2O[C@@H](C)CCCCO[C@H]1CN(C)C(=O)C1CCCCC1`, with -16.2%.
For the compound `COc1ccc(CCn2c(=N)c(C(=O)NCC3CCCO3)cc3c(=O)n4cccc(C)c4nc32)cc1OC` (stereo unspecified), the inhibition was 52.7% (active).
For `COc1ccc(S(=O)(=O)Nc2ccc3c(c2)CC(=O)N([C@H](C)CO)C[C@@H](C)[C@@H](CN(C)S(=O)(=O)c2ccc(F)cc2)O3)cc1`, the inhibition was -1.32%.
Then `OC[C@@H]1[C@H](c2ccc(C3=CCCC3)cc2)[C@H]2CN(Cc3ccncc3)CCCCN12`, with 1.55%; and `O=C([C@H]1[C@H](CO)[C@H]2Cn3c(ccc(C4=CCCCC4)c3=O)[C@@H]1N2)N1CCCCC1`, with -7.2%.
Then `CCOCCCNC(=O)c1cc2c(=O)n3ccccc3nc2s1`, with 10.2%; and `COc1ccc(C(=O)Nc2ccc3c(c2)OC[C@H](C)N(C(C)=O)C[C@@H](C)[C@H](OC)CN(C)C3=O)cc1`, with -4.9%.

What is called inhibition is the change of the read-out against control, counted positive when it falls.
